Test results: the supplement of paper PMC6411743
± gives the standard deviation of the averaged measurements. The full data set covers some 6,500 targets. This sample favours those with the largest changes.

Compound: Nc1ncnc2c1ncn2[C@@H]1O[C@H](COP(=O)(O)OP(=O)(O)OP(=O)(O)O)[C@@H](O)[C@H]1O [adenosine triphosphate]
Test: NP40-soluble protein abundance relative to vehicle (solubility fold change) (ratio); higher = more soluble protein in presence of ATP
In short: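 Jurkat crude lysate prepared with a Dounce homogeniser was treated at eight concentrations spanning 0.1 to 10 mM, 10 min at room temperature then 3 min at 37 °C. Solubilisation with 0.8% NP40 and benzonase and ultracentrifugation preceded TMT labelling of the supernatant for LC-MS/MS. Fold change against the detergent-processed vehicle was determined per replicate from vsn-normalised intensities, across three independent experiments.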

UniProt P19397, sequence (P19397 whole entry): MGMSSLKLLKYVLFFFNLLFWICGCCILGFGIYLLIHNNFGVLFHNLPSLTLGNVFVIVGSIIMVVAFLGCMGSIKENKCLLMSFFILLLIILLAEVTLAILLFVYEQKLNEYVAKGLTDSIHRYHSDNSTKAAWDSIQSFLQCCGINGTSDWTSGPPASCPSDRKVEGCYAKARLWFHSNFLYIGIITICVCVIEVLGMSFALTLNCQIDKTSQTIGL
UniProt P26639, sequence (P26639 whole entry): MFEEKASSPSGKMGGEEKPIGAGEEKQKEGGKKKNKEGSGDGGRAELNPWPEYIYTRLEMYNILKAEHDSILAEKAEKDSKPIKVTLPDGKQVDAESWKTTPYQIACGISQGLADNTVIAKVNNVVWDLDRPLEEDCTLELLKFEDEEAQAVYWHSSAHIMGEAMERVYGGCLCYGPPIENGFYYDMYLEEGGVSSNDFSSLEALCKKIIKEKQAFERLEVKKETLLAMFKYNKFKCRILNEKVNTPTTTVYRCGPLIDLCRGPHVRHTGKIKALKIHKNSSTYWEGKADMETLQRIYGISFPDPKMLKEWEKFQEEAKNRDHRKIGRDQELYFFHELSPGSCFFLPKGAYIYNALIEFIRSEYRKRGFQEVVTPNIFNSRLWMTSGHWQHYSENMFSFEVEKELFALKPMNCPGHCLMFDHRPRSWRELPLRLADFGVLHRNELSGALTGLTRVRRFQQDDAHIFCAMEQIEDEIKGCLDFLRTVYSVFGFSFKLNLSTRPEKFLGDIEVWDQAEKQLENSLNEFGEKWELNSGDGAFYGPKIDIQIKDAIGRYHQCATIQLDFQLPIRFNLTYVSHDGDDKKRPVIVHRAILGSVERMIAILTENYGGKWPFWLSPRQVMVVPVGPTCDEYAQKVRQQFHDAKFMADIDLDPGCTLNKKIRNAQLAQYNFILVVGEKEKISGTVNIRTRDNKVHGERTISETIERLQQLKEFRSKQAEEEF
UniProt P13010, sequence (P13010 whole entry): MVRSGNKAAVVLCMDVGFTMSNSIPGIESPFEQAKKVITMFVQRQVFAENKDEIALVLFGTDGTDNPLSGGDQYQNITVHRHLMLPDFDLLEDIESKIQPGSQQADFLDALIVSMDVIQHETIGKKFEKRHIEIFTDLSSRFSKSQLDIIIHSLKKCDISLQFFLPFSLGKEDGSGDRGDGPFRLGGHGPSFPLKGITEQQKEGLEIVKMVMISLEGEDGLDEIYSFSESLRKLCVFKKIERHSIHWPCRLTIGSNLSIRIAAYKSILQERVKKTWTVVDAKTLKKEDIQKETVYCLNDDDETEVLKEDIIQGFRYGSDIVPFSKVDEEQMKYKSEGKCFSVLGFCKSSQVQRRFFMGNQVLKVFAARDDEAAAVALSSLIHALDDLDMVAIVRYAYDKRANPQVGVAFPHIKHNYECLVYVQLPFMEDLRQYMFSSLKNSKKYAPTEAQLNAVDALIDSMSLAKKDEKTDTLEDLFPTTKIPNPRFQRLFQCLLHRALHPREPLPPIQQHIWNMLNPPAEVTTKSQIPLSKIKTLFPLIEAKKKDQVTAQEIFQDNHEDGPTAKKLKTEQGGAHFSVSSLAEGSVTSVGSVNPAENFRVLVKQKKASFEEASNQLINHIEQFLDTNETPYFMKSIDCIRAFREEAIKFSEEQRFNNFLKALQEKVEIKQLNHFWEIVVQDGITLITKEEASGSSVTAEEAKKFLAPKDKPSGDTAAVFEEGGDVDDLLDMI
UniProt P28908, sequence (P28908 whole entry): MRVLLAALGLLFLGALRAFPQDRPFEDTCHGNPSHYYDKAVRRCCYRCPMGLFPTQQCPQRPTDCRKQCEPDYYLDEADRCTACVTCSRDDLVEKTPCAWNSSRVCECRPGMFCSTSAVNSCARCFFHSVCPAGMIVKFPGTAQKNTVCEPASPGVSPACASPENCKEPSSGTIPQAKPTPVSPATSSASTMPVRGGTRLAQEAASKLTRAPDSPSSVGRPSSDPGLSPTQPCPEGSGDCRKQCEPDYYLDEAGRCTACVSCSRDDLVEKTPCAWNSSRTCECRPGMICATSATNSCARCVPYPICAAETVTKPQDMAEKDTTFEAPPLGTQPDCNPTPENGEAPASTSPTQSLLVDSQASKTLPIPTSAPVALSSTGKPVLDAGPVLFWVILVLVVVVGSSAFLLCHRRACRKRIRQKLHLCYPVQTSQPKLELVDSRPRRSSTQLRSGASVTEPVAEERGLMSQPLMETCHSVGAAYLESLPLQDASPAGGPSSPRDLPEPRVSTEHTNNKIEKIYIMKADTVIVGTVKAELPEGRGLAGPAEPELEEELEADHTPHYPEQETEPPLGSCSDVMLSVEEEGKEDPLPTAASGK
UniProt P50990, sequence (P50990 whole entry): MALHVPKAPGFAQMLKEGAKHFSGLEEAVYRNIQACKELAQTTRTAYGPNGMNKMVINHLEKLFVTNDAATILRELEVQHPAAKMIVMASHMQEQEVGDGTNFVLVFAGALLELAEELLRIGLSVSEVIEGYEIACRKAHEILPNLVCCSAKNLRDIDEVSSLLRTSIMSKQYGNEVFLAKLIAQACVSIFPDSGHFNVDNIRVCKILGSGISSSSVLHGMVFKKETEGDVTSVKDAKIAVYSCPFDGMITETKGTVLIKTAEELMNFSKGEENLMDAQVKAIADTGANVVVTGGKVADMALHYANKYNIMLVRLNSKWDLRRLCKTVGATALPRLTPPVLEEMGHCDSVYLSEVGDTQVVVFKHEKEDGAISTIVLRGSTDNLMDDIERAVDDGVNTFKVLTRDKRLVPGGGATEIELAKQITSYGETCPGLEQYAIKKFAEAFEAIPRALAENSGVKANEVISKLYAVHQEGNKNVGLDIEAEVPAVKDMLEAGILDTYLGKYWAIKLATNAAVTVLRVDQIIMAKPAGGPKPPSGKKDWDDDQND
UniProt O95757, sequence (O95757 whole entry): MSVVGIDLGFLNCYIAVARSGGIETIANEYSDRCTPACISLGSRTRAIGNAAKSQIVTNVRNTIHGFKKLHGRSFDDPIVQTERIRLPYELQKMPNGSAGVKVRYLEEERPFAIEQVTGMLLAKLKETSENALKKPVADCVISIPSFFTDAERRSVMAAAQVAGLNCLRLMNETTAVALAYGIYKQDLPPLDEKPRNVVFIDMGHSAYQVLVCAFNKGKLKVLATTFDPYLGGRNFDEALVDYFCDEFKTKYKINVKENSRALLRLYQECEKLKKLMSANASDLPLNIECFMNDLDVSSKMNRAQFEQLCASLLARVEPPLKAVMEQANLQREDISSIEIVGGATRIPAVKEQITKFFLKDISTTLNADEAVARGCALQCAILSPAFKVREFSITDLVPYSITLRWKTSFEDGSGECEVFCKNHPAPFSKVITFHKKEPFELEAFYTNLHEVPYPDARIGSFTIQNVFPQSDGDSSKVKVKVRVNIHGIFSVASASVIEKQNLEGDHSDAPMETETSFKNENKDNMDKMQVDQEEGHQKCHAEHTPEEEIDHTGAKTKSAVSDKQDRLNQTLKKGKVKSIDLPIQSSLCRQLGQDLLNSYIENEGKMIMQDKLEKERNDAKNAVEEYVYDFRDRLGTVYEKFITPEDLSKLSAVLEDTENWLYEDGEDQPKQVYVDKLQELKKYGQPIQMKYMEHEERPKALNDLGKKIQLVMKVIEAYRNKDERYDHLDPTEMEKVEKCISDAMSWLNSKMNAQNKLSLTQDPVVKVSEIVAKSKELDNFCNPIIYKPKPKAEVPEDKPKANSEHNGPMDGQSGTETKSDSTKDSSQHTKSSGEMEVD
UniProt P53677, sequence (P53677 whole entry): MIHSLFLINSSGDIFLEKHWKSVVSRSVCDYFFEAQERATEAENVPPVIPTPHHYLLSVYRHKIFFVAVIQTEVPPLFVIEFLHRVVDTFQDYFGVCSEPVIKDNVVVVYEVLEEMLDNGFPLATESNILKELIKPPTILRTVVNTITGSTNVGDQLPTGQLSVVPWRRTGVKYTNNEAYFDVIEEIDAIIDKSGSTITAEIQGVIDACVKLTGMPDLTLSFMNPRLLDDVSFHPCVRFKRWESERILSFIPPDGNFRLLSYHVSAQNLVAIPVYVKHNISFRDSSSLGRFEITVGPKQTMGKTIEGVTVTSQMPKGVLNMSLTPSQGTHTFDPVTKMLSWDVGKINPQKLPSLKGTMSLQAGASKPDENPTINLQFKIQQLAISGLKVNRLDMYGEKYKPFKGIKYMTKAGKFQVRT
UniProt P10746, sequence (P10746 whole entry): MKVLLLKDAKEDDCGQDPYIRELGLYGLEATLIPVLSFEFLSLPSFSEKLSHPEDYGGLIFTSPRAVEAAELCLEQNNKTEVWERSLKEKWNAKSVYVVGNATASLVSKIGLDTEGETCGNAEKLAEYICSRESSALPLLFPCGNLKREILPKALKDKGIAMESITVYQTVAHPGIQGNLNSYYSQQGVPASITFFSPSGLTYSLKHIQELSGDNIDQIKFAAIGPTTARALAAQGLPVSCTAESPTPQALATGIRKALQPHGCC
UniProt P22087, sequence (P22087 whole entry): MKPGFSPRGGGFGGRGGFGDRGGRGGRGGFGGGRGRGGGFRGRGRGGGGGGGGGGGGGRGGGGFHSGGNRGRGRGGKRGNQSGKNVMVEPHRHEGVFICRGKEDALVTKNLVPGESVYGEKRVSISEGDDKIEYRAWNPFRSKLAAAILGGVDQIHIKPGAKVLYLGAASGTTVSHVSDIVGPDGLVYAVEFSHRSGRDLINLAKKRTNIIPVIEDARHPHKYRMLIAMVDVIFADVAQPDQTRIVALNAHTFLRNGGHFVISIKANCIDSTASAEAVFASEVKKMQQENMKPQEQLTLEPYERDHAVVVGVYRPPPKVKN
UniProt P56381, sequence (P56381 whole entry): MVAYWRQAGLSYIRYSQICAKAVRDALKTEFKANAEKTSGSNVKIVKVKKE
UniProt P46527, sequence (P46527 whole entry): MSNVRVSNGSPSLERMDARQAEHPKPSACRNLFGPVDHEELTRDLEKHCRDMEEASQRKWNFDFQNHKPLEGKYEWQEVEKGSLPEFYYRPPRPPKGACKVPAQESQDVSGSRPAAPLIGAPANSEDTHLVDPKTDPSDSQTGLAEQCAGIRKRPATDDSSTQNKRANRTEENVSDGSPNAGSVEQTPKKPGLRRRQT

Target	NP40-soluble protein abundance (concentration: 1mM)	NP40-soluble protein abundance (concentration: 2mM)	NP40-soluble protein abundance (concentration: 4mM)	NP40-soluble protein abundance (concentration: 6mM)	NP40-soluble protein abundance (concentration: 8mM)	NP40-soluble protein abundance (concentration: 10mM)
GCSH (UniProt P23434)	0.985 ± 0.048	0.971 ± 0.024	0.986 ± 0.051	1.03 ± 0.05	0.915 ± 0.051	0.927 ± 0.092
SFPQ (UniProt P23246)	1.125 ± 0.0082	1.302 ± 0.0053	1.67 ± 0.042	1.72 ± 0.18	1.81 ± 0.11	1.68 ± 0.17
TMEM63A (UniProt O94886)	0.9962 ± 0.0062	1.016 ± 0.004	1.01 ± 0.023	1.0012 ± 0.00078	0.961 ± 0.024	0.979 ± 0.01
UniProt P61225	1.01 ± 0.074	0.921 ± 0.091	0.92 ± 0.082	0.846 ± 0.11	0.932 ± 0.065	0.932 ± 0.016
UniProt P26639	1 ± 0.1	0.988 ± 0.075	0.95 ± 0.078	0.928 ± 0.11	0.989 ± 0.054	0.949 ± 0.042
UniProt P51114|P51114-2	1.644 ± 0.0088	1.79 ± 0.041	2.03 ± 0.048	2.17 ± 0.11	2.32 ± 0.039	2.4 ± 0.045
HMGN1 (UniProt P05114)	1.23 ± 0.32	2 ± 0.51	1.5 ± 0.35	1.88 ± 0.89	1.67 ± 0.38	1.95 ± 1.1
AKR1A1 (UniProt P14550)	0.989 ± 0.046	0.979 ± 0.047	0.956 ± 0.048	0.959 ± 0.086	0.986 ± 0.059	0.944 ± 0.05
VAMP7 (UniProt P51809)	0.955 ± 0.046	0.958 ± 0.05	0.938 ± 0.028	0.894 ± 0.1	0.943 ± 0.044	0.945 ± 0.044
AGA (UniProt P20933)	0.925 ± 0.059	0.964 ± 0.07	0.978 ± 0.079	0.94 ± 0.081	0.914 ± 0.064	0.876 ± 0.071
FXR2 (UniProt P51116)	1.68 ± 0.23	1.77 ± 0.15	2.06 ± 0.29	2.24 ± 0.27	2.26 ± 0.3	2.33 ± 0.26
UniProt O95639|O95639-2|O95639-3	1.3 ± 0.028	1.38 ± 0.046	1.52 ± 0.06	1.64 ± 0.1	1.7 ± 0.039	1.73 ± 0.078
TOP1 (UniProt P11387)	1.05 ± 0.019	1.088 ± 0.0094	1.22 ± 0.028	1.42 ± 0.035	1.599 ± 0.0062	1.78 ± 0.074
PFN1 (UniProt P07737)	0.941 ± 0.059	0.934 ± 0.049	0.918 ± 0.027	0.92 ± 0.059	0.891 ± 0.015	0.911 ± 0.034
ZBTB11 (UniProt O95625)	1.03 ± 0.057	1.004 ± 0.0071	1.03 ± 0.053	0.949 ± 0.021	0.97 ± 0.015	0.979 ± 0.04
CCT8 (UniProt P50990)	0.976 ± 0.029	0.909 ± 0.033	0.823 ± 0.036	0.86 ± 0.12	0.842 ± 0.081	0.835 ± 0.063
CTDSPL2 (UniProt Q05D32)	1.13 ± 0.11	1.13 ± 0.07	1.27 ± 0.09	1.32 ± 0.082	1.33 ± 0.14	1.47 ± 0.03
SGPL1 (UniProt O95470)	1.05 ± 0.14	1.03 ± 0.1	1.02 ± 0.086	0.965 ± 0.094	1.07 ± 0.079	1.06 ± 0.075
UniProt O75400|O75400-2	1.35 ± 0.075	1.44 ± 0.086	1.65 ± 0.097	2.14 ± 0.13	2.39 ± 0.13	2.62 ± 0.2
HSPA4L (UniProt O95757)	0.964 ± 0.015	0.9785 ± 0.0092	0.951 ± 0.018	0.987 ± 0.018	0.937 ± 0.036	0.949 ± 0.019

Target	NP40-soluble protein abundance (concentration: 1mM)	NP40-soluble protein abundance (concentration: 2mM)	NP40-soluble protein abundance (concentration: 4mM)	NP40-soluble protein abundance (concentration: 6mM)	NP40-soluble protein abundance (concentration: 8mM)	NP40-soluble protein abundance (concentration: 10mM)
UniProt Q01826|Q01826-2	0.952 ± 0.051	0.96 ± 0.023	0.919 ± 0.039	0.96 ± 0.031	0.928 ± 0.02	0.922 ± 0.011
UniProt P54274|P54274-2	1.14 ± 0.12	1.27 ± 0.17	1.43 ± 0.17	1.69 ± 0.26	1.58 ± 0.25	1.88 ± 0.35
UROS (UniProt P10746)	0.973 ± 0.029	0.988 ± 0.041	0.98 ± 0.061	0.968 ± 0.038	0.95 ± 0.059	0.927 ± 0.054
CDKN1B (UniProt P46527)	0.964 ± 0.099	0.998 ± 0.057	0.985 ± 0.08	1.09 ± 0.077	0.919 ± 0.071	0.916 ± 0.1
CD53 (UniProt P19397)	0.898 ± 0.042	0.833 ± 0.05	0.85 ± 0.06	0.832 ± 0.049	0.823 ± 0.07	0.791 ± 0.093
COX5B (UniProt P10606)	0.9588 ± 0.0074	0.963 ± 0.013	0.966 ± 0.032	1.01 ± 0.028	0.936 ± 0.055	0.929 ± 0.012
UniProt P55769	1.03 ± 0.15	1.06 ± 0.11	1.13 ± 0.13	1.23 ± 0.11	1.28 ± 0.049	1.33 ± 0.24
UniProt Q01543|Q01543-3|Q01543-2	0.989 ± 0.05	0.997 ± 0.013	0.996 ± 0.032	1.01 ± 0.048	0.969 ± 0.033	0.9608 ± 0.0033
UniProt P62253	1.06 ± 0.053	1.05 ± 0.071	1 ± 0.07	1.01 ± 0.11	1.03 ± 0.097	0.947 ± 0.049
UniProt P56381	2.11 ± 1.8	0.927 ± 0.037	0.827 ± 0.014	1.2 ± 0.39	0.93 ± 0.067	0.875 ± 0.046
PRIM2 (UniProt P49643)	1.03 ± 0.057	1.02 ± 0.025	1.02 ± 0.032	1 ± 0.034	1.02 ± 0.028	1.03 ± 0.047
UniProt P18583|P18583-5|P18583-7|P18583-9	1.28 ± 0.057	1.3 ± 0.075	1.36 ± 0.099	1.49 ± 0.14	1.45 ± 0.095	1.55 ± 0.13
EMD (UniProt P50402)	1.13 ± 0.096	1.16 ± 0.1	1.14 ± 0.11	1.11 ± 0.1	1.12 ± 0.086	1.15 ± 0.05
AP3M2 (UniProt P53677)	1.09 ± 0.019	1.08 ± 0.016	1.13 ± 0.043	1.02 ± 0.047	1.06 ± 0.051	1.08 ± 0.069
P0DN76|Q01081|Q01081-2 (UniProt Q01081+P0DN76)	2.11 ± 0.23	2.14 ± 0.2	2.22 ± 0.17	2.36 ± 0.16	2.27 ± 0.11	2.24 ± 0.17
UniProt P63218	0.812 ± 0.15	0.735 ± 0.17	0.799 ± 0.22	0.72 ± 0.12	0.77 ± 0.16	0.678 ± 0.18
UniProt Q02078-2|Q02078-6	0.954 ± 0.086	0.939 ± 0.046	0.936 ± 0.065	0.926 ± 0.036	0.907 ± 0.032	0.949 ± 0.048
UniProt P62937|P62937-2	0.914 ± 0.063	1.02 ± 0.05	0.894 ± 0.091	0.992 ± 0.084	0.882 ± 0.11	0.962 ± 0.056
BANF1 (UniProt O75531)	5.83 ± 1.6	5.36 ± 0.56	5.89 ± 1.4	6.26 ± 1.4	5.6 ± 0.81	5.02 ± 1.8
PRPF6 (UniProt O94906)	1.31 ± 0.017	1.5 ± 0.12	1.79 ± 0.13	1.97 ± 0.2	2.18 ± 0.15	2.36 ± 0.21

Target	NP40-soluble protein abundance (concentration: 1mM)	NP40-soluble protein abundance (concentration: 2mM)	NP40-soluble protein abundance (concentration: 4mM)	NP40-soluble protein abundance (concentration: 6mM)	NP40-soluble protein abundance (concentration: 8mM)	NP40-soluble protein abundance (concentration: 10mM)
UniProt P60228	0.999 ± 0.024	0.999 ± 0.051	1.08 ± 0.035	1.23 ± 0.063	1.34 ± 0.073	1.49 ± 0.12
CTBS (UniProt Q01459)	0.951 ± 0.04	0.98 ± 0.028	0.939 ± 0.038	0.957 ± 0.038	0.932 ± 0.032	0.955 ± 0.013
UniProt P35251|P35251-2	1.23 ± 0.086	1.36 ± 0.093	1.45 ± 0.1	1.58 ± 0.11	1.51 ± 0.069	1.56 ± 0.084
PPP2CA (UniProt P67775)	0.959 ± 0.061	0.925 ± 0.0053	0.908 ± 0.021	0.962 ± 0.033	0.9033 ± 0.007	0.9 ± 0.085
XRCC5 (UniProt P13010)	1.04 ± 0.055	1.01 ± 0.051	0.996 ± 0.039	0.961 ± 0.076	1 ± 0.024	0.993 ± 0.057
CCNA2 (UniProt P20248)	0.998 ± 0.059	0.977 ± 0.027	0.993 ± 0.017	1.03 ± 0.046	0.9881 ± 0.0022	0.995 ± 0.05
UniProt P50213|H0YLF8	0.98 ± 0.039	0.963 ± 0.04	0.922 ± 0.036	0.95 ± 0.058	0.949 ± 0.057	0.932 ± 0.043
UniProt P28908|P28908-3	0.986 ± 0.073	0.999 ± 0.0037	1.08 ± 0.13	0.992 ± 0.073	0.951 ± 0.041	0.964 ± 0.026
UniProt P11388|P11388-2|P11388-3|P11388-4	1.31 ± 0.066	1.41 ± 0.062	1.64 ± 0.06	1.76 ± 0.074	1.99 ± 0.11	2.03 ± 0.14
SAP30 (UniProt O75446)	0.93 ± 0.092	0.952 ± 0.092	0.907 ± 0.073	0.971 ± 0.15	0.96 ± 0.044	0.915 ± 0.13
HMGN2 (UniProt P05204)	1.06 ± 0.36	1.27 ± 0.42	1.29 ± 0.44	1.67 ± 0.9	1.55 ± 0.41	2.08 ± 1.5
HSP90AB1 (UniProt P08238)	1.01 ± 0.063	0.99 ± 0.052	0.983 ± 0.05	0.928 ± 0.069	0.953 ± 0.022	0.964 ± 0.064
GAA (UniProt P10253)	0.981 ± 0.012	1.01 ± 0.021	1 ± 0.028	0.972 ± 0.015	0.962 ± 0.055	0.997 ± 0.033
LSM11 (UniProt P83369)	1.32 ± 0.26	1.26 ± 0.15	1.4 ± 0.17	1.62 ± 0.32	1.46 ± 0.2	1.69 ± 0.4
UniProt P06576|F8W0P7	0.822 ± 0.18	1.04 ± 0.22	0.825 ± 0.21	1.07 ± 0.2	1.05 ± 0.16	0.814 ± 0.21
MRPS25 (UniProt P82663)	0.942 ± 0.092	0.951 ± 0.066	0.96 ± 0.043	0.881 ± 0.09	0.915 ± 0.081	0.928 ± 0.078
UniProt P59190	1.18 ± 0.054	2.37 ± 1.5	1.25 ± 0.21	1.16 ± 0.23	1.22 ± 0.2	1.18 ± 0.15
PHKA2 (UniProt P46019)	0.975 ± 0.071	0.9386 ± 0.0054	0.92 ± 0.033	0.932 ± 0.087	0.95 ± 0.028	0.919 ± 0.029
C1QBP (UniProt Q07021)	1.15 ± 0.48	0.69 ± 0.36	1.21 ± 0.26	0.585 ± 0.18	1.19 ± 0.24	0.587 ± 0.2
FBL (UniProt P22087)	1.11 ± 0.075	1.13 ± 0.058	1.25 ± 0.047	1.544 ± 0.0074	1.93 ± 0.025	2.51 ± 0.15
